Assay outcomes as filed in PubChem BioAssay.
CRFBP-R2 block = antagonists of CRF-BP/CRF-R2 complex, primary screen, cell-based, HEK293, calcium dye fluorescence, uHTS. inhibition, % at 11.8 µM. CRF-induced calcium fluorescence. AID 588475, 2011. 350,000 tested, 0.59% active;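 active = inhibition of the ligand-induced calcium signal above about 50% at the single tested concentration, limit read from the data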
MEKK2wt PB1 HTS = modulators of MEK5 binding to wildtype MEKK2, primary screen, biochemical, multiplex bead flow cytometry, Alexa488-MEK5 | Mitogen-activated protein kinase kinase kinase 2 (Homo sapiens), Q9Y2U5 | Alexa488-MEK5 binding to MEKK2 WT; actives lie on both sides | binding response (% of control), % at 10 µM | 290,000 tested, 1.1% active | AID 1531, 2009; in the data active = binding response below about 67% or above about 130%
MEKK2 mut-MEK5 = MEK5 binding signal on mutant MEKK2 PB1, primary screen, biochemical, multiplex bead flow cytometry, Alexa488-MEK5; Alexa488-MEK5 binding to MEKK2 mutant; percent response, % at 10 µM; 290,000 tested, 0.35% active; in the data active = percent response above about 24%, passing the limit was not always enough
CRFBP-R2 agonist = agonists of CRF-BP/CRF-R2 complex, primary screen, cell-based, HEK293, calcium dye fluorescence, uHTS | CRF-binding protein / CRF receptor 2 complex (human) | calcium dye fluorescence (FLIPR); percent of saturating CRF peptide response | activation, % at 13.2 µM | 350,000 tested, 0.46% active | AID 588473, 2011;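 active = activation of at least 50%, plus an integration ratio under a set limit after plate pattern correction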;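 note: plate controls were neutral control wells without compound for no effect and CRF at EC100 for full effect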
ABCB6 inh 2 = ABCB6 transporter inhibitors, primary screen, K562-ABCB6 cells, flow cytometry, MLPCN library; fluorescence ratio to DMSO, % at 10 µM; K562-ABCB6 porphyrin accumulation, 1 h; stronger effect = lower value; AID 602162, 2011; 360,000 tested, 0.19% active;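 active = fluorescence ratio to DMSO below 75%, the collection mean minus 3 SD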;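 note: signal is porphyrin accumulated inside mitochondria; 100% equals median channel fluorescence of DMSO control wells; lower ratio means ABCB6 inhibition with less porphyrin fluorescence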
MEKK3 PB1 HTS = modulators of MEKK3-MEK5 PB1 binding, primary screen, biochemical, wildtype MEKK3, multiplex bead flow cytometry, Alexa488-MEK5; Mitogen-activated protein kinase kinase kinase 3 (Homo sapiens), Q99759; bead-based flow cytometry, Alexa488-MEK5 binding to MEKK3; actives lie on both sides; 0 = blocked by unlabeled MEK5, 100 = vehicle; binding response (% of control), % at 10 µM; 290,000 tested, 1.4% active; AID 1529, 2009;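 active = binding response more than 3 SD above or below the average of its plate-row segment, actives on both sides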;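 note: Alexa488 bead fluorescence after subtracting the streptavidin-only scavenger bead signal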
Target sequence (Q99759 whole entry, looked up): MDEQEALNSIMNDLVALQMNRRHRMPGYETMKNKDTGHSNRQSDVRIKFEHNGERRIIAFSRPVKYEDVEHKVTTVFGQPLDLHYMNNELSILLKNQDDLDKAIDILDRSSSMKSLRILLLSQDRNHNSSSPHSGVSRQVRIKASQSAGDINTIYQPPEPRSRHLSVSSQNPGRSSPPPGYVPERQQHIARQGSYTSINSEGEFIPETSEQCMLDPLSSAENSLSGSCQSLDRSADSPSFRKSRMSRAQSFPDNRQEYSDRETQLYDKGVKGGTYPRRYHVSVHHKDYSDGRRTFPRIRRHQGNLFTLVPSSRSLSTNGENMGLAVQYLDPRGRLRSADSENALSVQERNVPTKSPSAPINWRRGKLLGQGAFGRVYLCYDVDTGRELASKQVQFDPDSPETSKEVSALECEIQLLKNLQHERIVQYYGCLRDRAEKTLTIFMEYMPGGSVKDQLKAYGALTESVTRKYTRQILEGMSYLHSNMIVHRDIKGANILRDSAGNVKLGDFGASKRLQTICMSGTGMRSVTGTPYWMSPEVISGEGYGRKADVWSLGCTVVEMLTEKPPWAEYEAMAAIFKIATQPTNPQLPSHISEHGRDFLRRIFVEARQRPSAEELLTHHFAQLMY
MEKK2wt confirm = modulators of MEK5 binding to wildtype MEKK2, confirmation, biochemical, single concentration, multiplex bead flow cytometry | shares compounds with MEKK3 PB1 HTS | AID 1892, 2009 | Alexa488-MEK5 binding to MEKK2 WT; actives lie on both sides | 5,900 tested, 2.4% active | binding response (% of control), % at 10 µM; in the data active = binding response below about 16% or above about 210%; inactive = in between
MEKK2mut confirm = mutant MEKK2 PB1-MEK5 binding signal retest – biochemical, single concentration, multiplex bead flow cytometry, confirmation | Alexa488-MEK5 binding to MEKK2 mutant | percent response, % at 10 µM | 5,900 tested, 2% active | shares compounds with MEKK3 PB1 HTS | AID 1893, 2009; in the data active = percent response mostly above about 71%, no sharp cut-off; inactive = mostly below about 38%;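 note: higher means compound restores mutant binding toward wildtype level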
MEKK3 confirm = MEKK3 wild-type PB1 binding to MEK5, inhibitors, confirmation, biochemical, bead multiplex flow cytometry, single concentration, wildtype | shares compounds with MEKK3 PB1 HTS | Alexa488-MEK5 binding to MEKK3; stronger effect = lower value | binding response (% of control), % at 10 µM | 5,900 tested, 1.8% active | AID 1894, 2009;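 active = binding response below 72% of control, or above a set upper limit, though filed actives all read lower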;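 note: 100% = DMSO only wells and 0% = binding blocked by excess unlabeled MEK5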
Starred values were filed as active, the others as inactive; / = no result given; [ ] = dose if it differs, or a comment. Only some compounds are listed: those with a hit (about 2.9% of all), similar ones and a draw of the others.

SMILES | CRFBP-R2 block | MEKK2wt PB1 HTS | MEKK2 mut-MEK5 | CRFBP-R2 agonist | ABCB6 inh 2 | MEKK3 PB1 HTS | MEKK2wt confirm | MEKK2mut confirm | MEKK3 confirm
COc1cc(OC)cc(C(=O)NCC2CCCN(Cc3cccc(C(C)=O)c3)C2)c1 (stereo not drawn) | -14 | 102 | 4 | 1 | 100 | 98 | / | / | /
Nc1nc2c(F)cccc2s1 | 5 | 102 | 0 | 0 | 95 | 133* | 102 | 1 | 99
Cc1ccc(Nc2c(-c3ccccc3O)nc3ncccn23)cc1 | -1 | 108 | 28 | -1 | 91 | 130* | 96 | -1 | 98
CCOC(=O)C1CCCN(C(=O)CSc2nnnn2C)C1 (stereo not drawn) | -4 | / | / | 0 | 97 | / | / | / | /
C/C(=N\NC(=O)CCc1ccccc1)C1C(=O)c2ccccc2C1=O | 4 | 98 | 1 | -2 | 98 | 108 | / | / | /
CN(C)CCCN(C(=O)COc1ccccc1)c1nc2ccc(Cl)cc2s1 | -9 | 167* | 32 | 10 | 98 | 105 | 154 | 20 | 106
CCOc1ccc(C(=O)OCCN(CC)CC)cc1 | -20 | 110 | 14 | 3 | 107 | 105 | / | / | /
Cc1ccc(C2=NN(S(=O)(=O)c3ccccc3)C(c3ccccc3O)C2)cc1 (stereo not drawn) | -3 | / | 161* | 0 | 598 | 14*[inhibitor] | 88 | -7 | 88
COc1cc(OC)c(NC(=O)C2CCCO2)cc1Cl (stereo not drawn) | -3 | 104 | 0 | 2 | 102 | 104 | / | / | /
O=C(NCCCNC(=O)c1ccc(-c2cc(Cl)ccc2Cl)o1)c1cnccn1 | -17 | 99 | 1 | -1 | 101 | 101 | / | / | /
COc1cc(/C=C(\NC(=O)c2ccccc2)C(=O)NC(C(=O)O)c2ccccc2)cc(OC)c1OC (stereo not drawn) | 4 | 100 | 1 | -1 | 96 | 96 | / | / | /
CC(=O)Nc1ccc(Sc2ncnc3scc(-c4ccccc4)c23)cc1 | 1 | 99 | -1 | 2 | 99 | 128* | 102 | 5 | 104
COc1ccc(-c2csc(N)n2)cc1 | 11 | 96 | -1 | -1 | 100 | 93 | / | / | /
COc1ccc(/C=N/N=C2/NC(=O)C(CC(=O)O)S2)cc1OCc1ccccc1Cl (stereo not drawn) | 12 | 109 | 0 | -1 | 103 | 146* | 106 | 13 | 109
CC(C)OCCCNC(=O)CCN1C(=O)COc2ccccc21 | 1 | -2.0*[inhibitor] | -20 | 1 | 95 | 1.0*[inhibitor] | 108 | 6 | 106
CCOC(=O)c1c(NC(=O)Cc2ccccc2)sc2c1CC(C)(C)NC2(C)C | -37 | 120 | 6 | 0 | 102 | 104 | / | / | /
CCN1/C(=C\C=C2\C(=O)N(C)C(=S)N2C)Sc2ccccc21 | -29 | 87 | -11 | 4 | 122 | 95 | / | / | /
CC1CCN(Cc2ccc(NC(=O)C3CCN(c4nnc(-n5cccc5)s4)CC3)cc2)CC1 | 10 | 231* | 78* | 0 | 98 | 105 | 186 | 62 | 108
CCOc1ccc(CCN2C(=S)N([C@@H](CC(C)C)CN3CCCC3CN3C(=S)NC[C@@H]3Cc3ccc(O)cc3)C[C@@H]2Cc2ccc(O)cc2)cc1 (stereo partly drawn) | -7 | / | / | -2 | 91 | / | / | / | /
O=C(Nc1ccc(Cl)cc1)Nc1ccccc1CC[N+](=O)[O-] | 3 | 6.0*[inhibitor] | -19 | 1 | 92 | 4.0*[inhibitor] | 105 | -3 | 100
CC(C)CCN1CC(C(=O)NCc2ccc(F)cc2)CC1=O (stereo not drawn) | 7 | 105 | 2 | -1 | 99 | 105 | / | / | /
CCN(CC)S(=O)(=O)c1cccc(NC(=O)c2cc(-c3cccs3)nn2-c2ccccc2)c1 | -9 | 105 | -1 | 11 | 94 | 103 | / | / | /
NS(=O)(=O)c1ccc(CCNCc2cc(Br)ccc2OCc2ccccc2)cc1 | -46 | 145* | 8 | -2 | 97 | 112 | 120 | 5 | 103
O=C(N/N=C/C=C/c1ccccc1[N+](=O)[O-])c1cc(-c2cccnc2)nc2ccccc12 | 42 | 90 | -2 | 0 | 97 | 65*[inhibitor] | 103 | 3 | 106
Oc1ccc(/C=C/c2ccc3ccccc3n2)cc1 | 0 | 97 | -6 | -1 | 101 | 100 | / | / | /
SMILES | CRFBP-R2 block | MEKK2wt PB1 HTS | MEKK2 mut-MEK5 | CRFBP-R2 agonist | ABCB6 inh 2 | MEKK3 PB1 HTS | MEKK2wt confirm | MEKK2mut confirm | MEKK3 confirm
Cc1ccnc(NS(=O)(=O)c2ccc(NC(=O)c3ccc(Br)o3)cc2)n1 | 5 | 118 | 1 | 2 | 104 | 130* | 97 | -9 | 97
O=C(C[n+]1cnn(CC(=O)c2ccc(Cl)cc2Cl)c1)c1ccc([N+](=O)[O-])cc1 | -5 | 157* | 24 | -2 | 95 | 101 | 122 | 5 | 105
COc1ccccc1N1C(=O)CC(N2CCN(c3ccc([N+](=O)[O-])cc3)CC2)C1=O (stereo not drawn) | 5 | 106 | 9 | -1 | 100 | 102 | / | / | /
Cc1cc(C(=O)OC(C(=O)Nc2cccc(C(F)(F)F)c2)c2ccccc2)c(C)o1 (stereo not drawn) | -34 | 107 | 3 | 1 | 93 | 145* | 103 | 2 | 101
CNC(=O)OC(C)CNS(=O)(=O)c1ccc(C)cc1 (stereo not drawn) | 22 | 2.0*[inhibitor] | -21 | 0 | 96 | 2.0*[inhibitor] | 104 | 18 | 104
Cc1ccc(-c2nc(NCCN3CCOCC3)c3ccccc3n2)cc1 | -12 | 88 | -6 | 0 | 91 | 72*[inhibitor] | 101 | 2 | 97
